# Most compounds without a hit are left out; they make up all but 10% or so of the library.
# GPT2 inhibitor = blocks human glutamate pyruvate transaminase 2 | Q8TD30 | Recombinant GPT2, coupled pyruvate oxidase/HRP Amplex Red fluorescence | Potency, µM (doses to about 57.7 µM), inactives show at the highest dose activity change, negative = inhibition, actives largely listed as inhibitors | actives 0.25% (n = 100,000) | AID 1671188; further: on the % scale 0 is the no-effect control and ±100 the full control effect; nearly all actives have a fitted effect of over 60% in size
# Target sequence (Q8TD30 whole entry, looked up): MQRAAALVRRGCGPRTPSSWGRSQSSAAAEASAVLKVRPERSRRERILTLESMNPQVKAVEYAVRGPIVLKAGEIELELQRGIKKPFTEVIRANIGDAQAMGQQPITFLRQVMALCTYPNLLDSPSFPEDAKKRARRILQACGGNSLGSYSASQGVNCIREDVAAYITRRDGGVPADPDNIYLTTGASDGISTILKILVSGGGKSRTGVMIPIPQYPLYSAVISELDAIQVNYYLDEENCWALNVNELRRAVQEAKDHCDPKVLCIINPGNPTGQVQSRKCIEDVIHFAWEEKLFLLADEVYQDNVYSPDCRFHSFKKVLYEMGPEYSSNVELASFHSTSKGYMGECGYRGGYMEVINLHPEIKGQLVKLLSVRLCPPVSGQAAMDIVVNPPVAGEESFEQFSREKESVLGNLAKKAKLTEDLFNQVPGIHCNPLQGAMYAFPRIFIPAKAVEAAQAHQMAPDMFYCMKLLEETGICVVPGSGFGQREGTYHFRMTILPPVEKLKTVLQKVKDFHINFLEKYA
#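 GPT2 10ng/uL, a-KG 250uM, L-Ala 2mM, HEPES pH7.5 + 0.0001% Tween; 30 min RT. Then Amplex mix (PO/HRP/ThPP), 30 min RT dark, fluorescence. AOA 50uM used as positive control.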
# HEK cytotox = HEK 293 cell cytotoxicity | HEK 293 viability, ATP luminescence (CellTiter-Glo), 48-72 h | Potency, µM (doses to about 115 µM), inactives show at the top dose activity change, negative = cytotoxicity, hits mostly inhibitors | actives 6.6% (n = 94,000); further: on the % scale 0 is the no-effect control and ±100 the full control effect; nearly all actives have a fitted effect of over 60% in size
#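 Read-out: CellTiter-Glo ATP luminescence. Cells: HEK 293, 250 cells/well. Exposure: 48 or 72 hr, 37 degree Celsius.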
# FLuc inh-1 = inhibitors of firefly (Photinus pyralis) luciferase | P08659 | purified P. pyralis luciferase, luminescence, biochemical | Potency, µM (top dose mostly 115 µM), most hits filed as inhibitors | actives 2.5% (n = 76,000) | AID 1347043; further: on the % scale 0 is the no-effect control and ±100 the full control effect; nearly all actives have a fitted effect of over 65% in size
#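 Luminescence read by CCD imaging after purified firefly luciferase (10nM final) was added to substrate buffer holding 10uM D-luciferin and 10uM ATP, pH 7.5, pre-dosed with compound.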
# hNpr1 antagonist = blocks ANP-stimulated signaling of human Npr1 receptor; P16066; HEK293 hNpr1 GloSensor cGMP, ANP-stimulated luminescence; Potency, µM (doses to about 46.3 µM), for the others: at the highest dose activity change, negative = inhibition, hits mostly inhibitors; actives 1.6% (n = 76,000); calls by dose curve; further: on the % scale 0 is the no-effect control and ±100 the full control effect; nearly all actives have a fitted effect of over 60% in size
#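 HEK293 cells stably expressing human Npr1 and cGMP GloSensor pGS-40F, loaded 2 h with 2% GloSensor reagent, given compound 30 min at room temperature. Luminescence read before and 20 min after 0.1 nM hNppA.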
# 3T3 cytotox = kills NIH 3T3 cells; Potency, µM (doses to about 96.7 µM), without a hit: at the top dose activity change, negative = cytotoxicity, actives largely listed as inhibitors; actives 4.3% (n = 94,000); NIH 3T3 viability, CellTiter-Glo ATP luminescence, 48-72 h; further: on the % scale 0 is the no-effect control and ±100 the full control effect; nearly all actives have a fitted effect of over 55% in size
#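 Luminescent ATP readout (CellTiter-Glo, 10 min RT) after 48 or 72 hr compound exposure of NIH 3T3 cells seeded at 400 cells/well in 1536-well format; quantitative HTS.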
# FLuc SDR no ATP = firefly luciferase binding stabilization, ATP absent; shares compounds with FLuc inh-1; Purified FLuc-C-HiBiT, Nano-Glo HiBiT luminescence, no ATP; Potency, µM (doses to about 32.7 µM), for the others: at the highest dose activation (signal gain), most hits filed as activators; actives 7.8% (n = 1,300); further: nearly all actives have a fitted effect of over 55% in size
# FLuc SDR ATP = firefly luciferase binding stabilization, ATP added; shares compounds with FLuc inh-1; purified FLuc-C-HiBiT + ATP, HiBiT complementation luminescence; Potency, µM (highest dose often 32.7 µM), for inactives: top-dose activation (gain of signal), hits mostly activators; actives 8.7% (n = 1,300); AID 1963319;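 further: signal reports ligand binding via conformational change of the enzyme rather than luciferase catalysis; % of control where 0% means no effect; nearly all actives have a fitted effect of over 55% in size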
# FLuc inh-2 = inhibitors of firefly luciferase enzymatic activity | purified FLuc-C-HiBiT enzyme, luciferin luminescence | Potency, µM (series often up to 32.7 µM), for inactives: at the top dose activity change, negative = inhibition, hits mostly inhibitors | AID 1963320 | actives 42% (n = 1,300) | shares compounds with FLuc inh-1; further: on the % scale 0 is the no-effect control and ±100 the full control effect; nearly all actives have a fitted effect of over 70% in size
# Numbers without * were called inactive; i = inactive; ? = inconclusive; . = no result given; [ ] = dose if it differs, or a comment. Unless noted, the call rests on the fitted dose curve; in most records, active means well fitted curve in the direction sought with a large enough effect; inconclusive means small, poorly fitted or top-dose-only effect, or another doubt; inactive means no such curve, though single readings can be large; an effect the other way counts as inactive or inconclusive. Potency means the concentration at half of the fitted maximal effect.
SMILES,GPT2 inhibitor,HEK cytotox,FLuc inh-1,hNpr1 antagonist,3T3 cytotox,FLuc SDR no ATP,FLuc SDR ATP,FLuc inh-2
Cc1ccc(C(=O)NC2CCCN(CCn3nc4n(c3=O)CCCC4)C2)cc1 (stereo unspecified),.,-10.7%,.,.,-16.2%,.,.,.
O=C1COCC2(CN(c3ccc(C(F)(F)F)cn3)C2)CN1c1ccc(F)cc1,-7.2%[88.5 µM],?,i,-3.2%[70.6 µM],?,.,.,.
CC(C)n1cc(-c2cc(C(=O)N3CCC(C)(C)C3)c3ccc(F)cc3n2)cn1,0.1%,?,5.01µM*,-13.1%,?,?,?,4.95µM*
COc1cccc(NC(=O)CCc2nc(-c3ccc(C(C)(C)C)cc3)no2)c1,.,.,.,.,.,20.3%,15.7%,7µM*
COc1ccc(-c2nc3ccccc3s2)cc1NC(=O)c1ccc(F)cc1,.,.,.,.,.,14.4%,8.8%,-5.3%
CCCCN(C)S(=O)(=O)c1ccc(C(=O)Nc2ccc(-c3nc4ccc(C)cc4s3)cc2)cc1,.,.,.,.,.,16.1%,12.0%,-15.0%
Cc1ccc(CNC(=O)N2CCCCCC2c2nc(-c3ccccc3)no2)cc1 (stereo unspecified),i,?,.,.,?,.,.,.
COc1cccc(-c2cccc(C(=O)N3CCCC3C(=O)NC3CC3)c2)c1 (stereo unspecified),-18.9%[88.5 µM],?,.,.,-15.1%[138 µM],.,.,.
COc1ccc(NC(=O)Nc2cccc(-c3ccc(N4CCOCC4)nn3)c2)cc1Cl,?,22.4µM*,0.631µM*,12.6µM*,?,?,?,1.24µM*
c1ccc(-n2ncc3c(N4CCCCC4)ncnc32)cc1,.,.,.,.,.,3.51µM*,?,0.881µM*
O=C(Nc1cccc(-c2ccc(N3CCOCC3)nn2)c1)Nc1cccc(C(F)(F)F)c1,?,28.2µM*,1.78µM*,11.2µM*,?,?,18.2%,4.95µM*
COc1cccc(-c2noc(-c3ccc(N4CCCC(CO)C4)nc3)n2)c1OC (stereo unspecified),i,?,1.78µM*,-29.3%,?,?,?,2.79µM*
O=C(Nc1ccc(Cl)cc1)C1CCN(C(=O)c2ncn3c2COC(c2ccccc2)C3)CC1 (stereo unspecified),i,6.4%,1.78µM*,?,i,13.7%,1.11µM*,1.76µM*
COCCCNC(=O)CNC(=O)c1cccc(-c2ccc(SC)cc2)c1,i,?,.,.,?,.,.,.
O=C(Nc1ccc2c(c1)OCCO2)N1CCC(c2nc(C3CCOCC3)no2)CC1,i,-3.9%,10µM*,1.1%,-17.6%,19.3%,15.3%,?
CC(=O)N[C@H]1C[C@@H](Cc2cc(C(C)(C)C)on2)C1(C)C,-2.5%[88.5 µM],0.9%[230 µM],i,2.7%[70.6 µM],?,.,.,.
c1ccc(CCCNc2nccc(-c3ccccn3)n2)nc1,-28.6%,?,10µM*,1.5%,-30.2%,14.4%,15.3%,1.2%
CCOc1cc(C(=O)Nc2ccc(-c3nc4ccccc4s3)cc2Cl)cc(OCC)c1OCC,.,.,.,.,.,16.7%,12.4%,?
CN1CCN(c2ccc(-c3cccc(NC(=O)C4CCCCC4)c3)nn2)CC1,i,?,14.1µM*,-11.1%,?,27.3%,18.4%,8.81µM*
Oc1cc(-c2nc3ccccc3s2)cc2c1OCCN(Cc1cccn1-c1ccccn1)C2,.,.,.,.,.,14.0%,11.2%,-18.5%

# Screens (PubChem BioAssay)
